In one assay the test system is FLX1. As to the kind of experiment: cell viability z-score within plate (CellTiter-Glo), mean of 3 biological replicates; higher = higher viability relative to plate (less growth inhibition). Particulars: 2 µM; time (hr): 120. How it is done:
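FLX1 fibrolamellar carcinoma cells (DNAJB1-PRKACA fusion), 600 cells/well in 384-well plates, treated with a Selleck kinase inhibitor library (L1200) at 2 uM for 5 days (120 hr); viability by CellTiter-Glo. A z-score was computed within each plate and averaged over three biological replicates.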

For assay [1], the system named is FLX1 + dox-induced PRKAR1A G325D. As to the kind of experiment: difference in log2 fold change of viability vs plate median (dox-induced PRKAR1A G325D minus uninduced); higher = compound less effective when PKA is inhibited. As to conditions: concentration: not stated (2 or 5 uM); 5 days. The procedure: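 For each plate a log2 fold change vs the plate median was derived, and the values without dox were subtracted from those with dox, averaged over three biological replicates.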

The source of these data is the supplement of paper PMC9925115.

± gives the uncertainty stated by the source.

On to `Oc1ccc(-c2nc(-c3ccc(F)cc3)c(-c3ccncc3)[nH]2)cc1`, for which the “cell viability z-score within plate” value with FLX1 is -1.48 ± 1.1. Moreover, the “difference in log2 fold change of viability” value (from here on “difference in log2 fold change”) in assay [1] came out at 0.0143.

On to `O=C(NCCCNc1nc(Nc2cccc(NC(=O)N3CCCC3)c2)ncc1I)c1cccs1`, for which the “cell viability z-score within plate” value in the assay with FLX1 is -0.658 ± 0.97. For the same molecule, in assay [1], the “difference in log2 fold change” value was 0.621.

Turning to `C#Cc1cccc(Nc2ncnc3cc(OC)c(OCCCCCCC(=O)NO)cc23)c1`, the “cell viability z-score within plate” value in the assay with FLX1 is -0.217 ± 0.35. The “difference in log2 fold change” value in assay [1] is -0.131.

In the case of `Cc1ccc(Nc2nccc(N(C)c3ccc4c(C)n(C)nc4c3)n2)cc1S(N)(=O)=O`, the “cell viability z-score within plate” value in the assay with FLX1 was -0.43 ± 0.49. The “difference in log2 fold change” value in assay [1] was -0.0987.

In the case of `COc1ccc(-c2cc3c(C)nc(N)nc3n([C@H]3CC[C@H](OCCO)CC3)c2=O)cn1`, the “cell viability z-score within plate” value in the assay on FLX1 is -0.872 ± 0.053. The “difference in log2 fold change” value in assay [1] came out at 0.605.

`O=C1NCCc2[nH]c(-c3ccncc3)cc21`: in the assay on FLX1, the “cell viability z-score within plate” value amounted to 0.309 ± 0.59. Also, the “difference in log2 fold change” value in assay [1] is 0.179.

With `N#CC1(c2ccc(NC(=O)c3cccnc3NCc3ccncc3)cc2)CCCC1` [Apatinib], the “cell viability z-score within plate” value in the assay on FLX1 came out at 0.121 ± 0.33. In addition, the “difference in log2 fold change” value in assay [1] came to 0.497.

Turning to `C[C@@H](N)[C@H]1CC[C@H](C(=O)Nc2ccncc2)CC1`, in the assay on FLX1, the “cell viability z-score within plate” value stood at 0.0727 ± 0.19. Also, in assay [1], the “difference in log2 fold change” value amounted to 0.511.

For the molecule `O=C(Nc1ccc(-c2ccnc(Nc3ccc(N4CCOCC4)cc3)n2)cc1)C1CCCN1` (stereo not drawn), the “cell viability z-score within plate” value in the assay on FLX1 is 0.342 ± 0.56. In addition, the “difference in log2 fold change” value in assay [1] came to 0.201.

On to `Cc1cnc(Nc2ccc(N3CCN(C)CC3)cc2)nc1Nc1cccc(S(=O)(=O)NC(C)(C)C)c1`, for which the “cell viability z-score within plate” value with FLX1 was determined as 0.0181 ± 0.39. Moreover, the “difference in log2 fold change” value in assay [1] was -0.303.

As for `Cc1ncc(-c2ccnc(Nc3ccc(S(C)(=O)=O)cc3)n2)n1C(C)C`, the “cell viability z-score within plate” value with FLX1 is 0.322 ± 0.54. Moreover, the “difference in log2 fold change” value in assay [1] was 0.632.

With `COCC(=O)NC/C=C/c1ccc2ncnc(Nc3ccc(Oc4ccc(C)nc4)c(C)c3)c2c1`, in the assay on FLX1, the “cell viability z-score within plate” value is -0.356 ± 0.16. Moreover, the “difference in log2 fold change” value in assay [1] came to 0.0049.

In the case of `CN(C)Cc1cccc(N=C(c2ccccc2)c2c(O)[nH]c3cc(C(=O)N(C)C)ccc23)c1`, the “cell viability z-score within plate” value in the assay on FLX1 was determined as 0.69 ± 0.34. Also, in assay [1], the “difference in log2 fold change” value is 0.0526.

For `Cc1[nH]c(/C=C2\C(=O)Nc3ccccc32)c(C)c1CCC(=O)O` [Orantinib (TSU-68, SU6668)], in the assay with FLX1, the “cell viability z-score within plate” value was determined as 0.388 ± 0.61. The “difference in log2 fold change” value in assay [1] is 0.216.

For the molecule `COc1ccc(S(=O)(=O)N(CCO)c2ccccc2CN(C)C/C=C/c2ccc(Cl)cc2)cc1` [KN-93 Phosphate], in the assay with FLX1, the “cell viability z-score within plate” value was 0.23 ± 0.54. Besides, in assay [1], the “difference in log2 fold change” value turned out to be 0.66.

Turning to `CCN1CCN(Cc2ccc(Nc3ncc(F)c(-c4cc(F)c5nc(C)n(C(C)C)c5c4)n3)nc2)CC1`, in the assay on FLX1, the “cell viability z-score within plate” value turned out to be 0.939 ± 0.8. Further, the “difference in log2 fold change” value in assay [1] was -0.0976.

`O=C(c1cccc(Cl)c1F)N1CCN(Cc2cccc(Nc3nccs3)n2)CC1`: the “cell viability z-score within plate” value with FLX1 is -0.394 ± 0.96. The “difference in log2 fold change” value in assay [1] was -0.738.

For the molecule `CCOc1cc(N2CCC(O)CC2)ccc1Nc1ncc2c(n1)N(C)c1ccccc1C(=O)N2C`, the “cell viability z-score within plate” value with FLX1 came out at 0.413 ± 1.6. Also, in assay [1], the “difference in log2 fold change” value amounted to 0.697.

`C[C@@H](NC(=O)c1ncnc(N)c1Cl)c1ncc(C(=O)Nc2cc(C(F)(F)F)c(Cl)cn2)s1`: in the assay with FLX1, the “cell viability z-score within plate” value was 0.647 ± 0.28. Besides, the “difference in log2 fold change” value in assay [1] is -0.193.

With `NC(=O)Nc1sc(-c2ccc(F)cc2)cc1C(N)=O`, the “cell viability z-score within plate” value with FLX1 is -0.156 ± 0.51. Besides, the “difference in log2 fold change” value in assay [1] was -0.89.

In the case of `COc1cc2c(Nc3ccc(NC(=O)c4ccccc4)cc3)ncnc2cc1OCCCN1CCOCC1`, the “cell viability z-score within plate” value in the assay on FLX1 came out at 0.281 ± 0.48. The “difference in log2 fold change” value in assay [1] was determined as 0.301.

With `CNC(=O)c1cccc(-c2ccc3c(N4CCOC[C@@H]4C)nc(N4CCOC[C@@H]4C)nc3n2)c1` [Vistusertib (AZD2014)], the “cell viability z-score within plate” value in the assay with FLX1 was -0.936 ± 1.4. In addition, the “difference in log2 fold change” value in assay [1] worked out at 0.675.

`Nc1nc(Nc2ccc(S(N)(=O)=O)cc2)nn1C(=O)c1c(F)cccc1F`: the “cell viability z-score within plate” value with FLX1 was -2.24 ± 0.22. Moreover, in assay [1], the “difference in log2 fold change” value was found to be 0.0351.

As for `O=C(NC(NC(=S)Nc1ccc(F)c([N+](=O)[O-])c1)C(Cl)(Cl)Cl)C(c1ccccc1)c1ccccc1` (stereo not drawn), the “cell viability z-score within plate” value in the assay with FLX1 was found to be 0.309 ± 0.51. In assay [1], the “difference in log2 fold change” value amounted to 0.101.

Regarding `Cc1cc(NC(=O)c2cccc(NC(=O)/C=C/CN(C)C)c2)ccc1Nc1nccc(-c2cccnc2)n1`, the “cell viability z-score within plate” value in the assay with FLX1 amounted to 0.657 ± 0.22. Moreover, the “difference in log2 fold change” value in assay [1] was -0.217.

For the molecule `CN1CCN(CCOc2cc(OC3CCOCC3)c3c(Nc4c(Cl)ccc5c4OCO5)ncnc3c2)CC1` [Saracatinib (AZD0530)], the “cell viability z-score within plate” value with FLX1 came out at 0.194 ± 0.28. Further, in assay [1], the “difference in log2 fold change” value is -1.34.

For `CC(C)(C)c1ccc(S(=O)(=O)/C=C/C#N)cc1`, the “cell viability z-score within plate” value with FLX1 was -0.975 ± 1.1. Besides, in assay [1], the “difference in log2 fold change” value came to 0.145.

On to `CS(=O)(=O)CCNCc1ccc(-c2ccc3ncnc(Nc4ccc(OCc5cccc(F)c5)c(Cl)c4)c3c2)o1` [Lapatinib], for which the “cell viability z-score within plate” value in the assay on FLX1 was 0.823 ± 0.37. Besides, the “difference in log2 fold change” value in assay [1] is 0.129.

Consider `Cc1c(NC(=O)OC[C@@H]2COCCN2)cn2ncnc(Nc3ccc4c(cnn4Cc4cccc(F)c4)c3)c12`, for which, in the assay with FLX1, the “cell viability z-score within plate” value is -2.76 ± 1.1. Moreover, in assay [1], the “difference in log2 fold change” value was -0.034.

For `O=C(NC[C@H](O)CO)c1ccncc1Nc1ccc(I)cc1F`, in the assay on FLX1, the “cell viability z-score within plate” value was -0.968 ± 0.82. Further, in assay [1], the “difference in log2 fold change” value was -1.7.

Take `CN1CCN(C2CCN(C(=O)Nc3cc(Oc4ccc(NC(=O)C5(C(=O)Nc6ccc(F)cc6)CC5)c(F)c4)ccn3)CC2)CC1` [Golvatinib (E7050)]: the “cell viability z-score within plate” value in the assay on FLX1 is 0.521 ± 0.14. Besides, the “difference in log2 fold change” value in assay [1] was determined as 0.0894.

In the case of `CN1CCN(Cc2ccc(-c3cnc4[nH]cc(-c5ccc6[nH]ccc6c5)c4c3)cc2)CC1`, the “cell viability z-score within plate” value in the assay on FLX1 was -0.36 ± 0.19. Further, the “difference in log2 fold change” value in assay [1] is -0.00541.

On to `CCc1cncnc1N1CCN(Cc2nc3ccc(C(F)(F)F)cc3[nH]2)CC1`, for which, in the assay on FLX1, the “cell viability z-score within plate” value was 0.164 ± 0.73. In addition, the “difference in log2 fold change” value in assay [1] was -1.55.

In the case of `COc1cc(OC)c(/C=C/S(=O)(=O)Cc2ccc(OC)c(NCC(=O)O)c2)c(OC)c1`, the “cell viability z-score within plate” value in the assay on FLX1 turned out to be 0.00703 ± 0.25. For the same molecule, the “difference in log2 fold change” value in assay [1] came out at 0.2.
